From PubChem BioAssay (NCATS)
Where “and” joins values, the source holds several entries; their conditions need not be identical. Identical values can stand only once. Results filed as inconclusive are left out. Calls of active or inactive are those of the source. Unless noted, calls follow the shape of the dose curve; as a rule, active = well fitted curve in the direction sought with a large enough effect; inconclusive = small, poorly fitted or top-dose-only effect, or another doubt; inactive = no such curve, though single readings can be large; an effect the other way counts as inactive or inconclusive.

How the values were obtained:
[1] = Cell Viability - Hek293 (AID 427;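 active = compounds whose dose-response curve shows a full or clear partial loss of cell viability, called from curve shape rather than a numeric limit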;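 also: potency is read from the fitted curve at half-maximal effect; cells exposed to compound for 40 hours at 37 °C before reading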); conditions: qHTS
In short: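 Luminescent ATP read-out (CellTiter-Glo, 20 min RT) after 40 hr compound exposure at 37 °C in complete medium. Signal normalized to DMSO (basal) and 100 uM tamoxifen (100% inhibition); concentration-response fitted with the standard Hill equation to give AC50.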

[2] = Cell Viability - SK-N-SH (AID 435; calls by dose curve;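 also: potency is read from the fitted curve at half-maximal effect; compound exposure lasted 40 h at 37 °C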); conditions: SK-N-SH neuroblastoma cell viability qHTS
In short: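 SK-N-SH human neuroblastoma cells (1500/well) were exposed to compounds in complete medium for 40 h at 37 °C, and intracellular ATP was then measured by CellTiter-Glo luminescence. AC50 was taken from Hill fits, normalized to DMSO and 100 uM tamoxifen.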

[3] = Cell Viability - HUV-EC-C (AID 542); conditions: HUV-EC-C endothelial cell viability, qHTS; series mostly up to 92.2 µM; also: % is scaled to controls: 0 for no effect and ±100 for the full control effect; nearly all actives have a fitted effect of over 35% in size
In short: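 HUV-EC-C normal human vascular endothelial cells, 1000 cells/well, pre-incubated 5 hr at 37 °C, then exposed to compounds for 40 hr at 37 °C in complete medium. Viability measured as intracellular ATP by CellTiter-Glo luminescence; AC50 from Hill fits.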

[4] = Cell Viability - H-4-II-E (AID 543); conditions: H-4-II-E rat hepatoma viability; series mostly up to 92.2 µM; also: nearly all actives have a fitted effect of over 35% in size; also: potency is read from the fitted curve at half-maximal effect
In short: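 Rat hepatoma H-4-II-E cells (1500/well) were plated, incubated 5 hr at 37 °C, then exposed to compounds for 40 hr at 37 °C. Cellular ATP was read by CellTiter-Glo luminescence; AC50 came from Hill-equation fits of concentration-response data.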

[5] = Cell Viability - SH-SY5Y (AID 544); conditions: SH-SY5Y neuroblastoma cell viability; viability change, negative = cytotoxic: at 92.2 µM (top of the series); also: nearly all actives have a fitted effect of over 55% in size; also: potency is read from the fitted curve at half-maximal effect;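 as to viability change, negative = cytotoxic: 0% = DMSO alone and -100% = 100 µM tamoxifen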
In short: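 Human neuroblastoma SH-SY5Y cells (1500/well) in complete medium were exposed to compounds for 40 hr at 37 °C; intracellular ATP was then quantified by CellTiter-Glo luminescence after 20 min at room temperature. AC50 came from Hill-equation concentration-response fits.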

[6] = Cellular Toxicity (caspase-3) Renal Proximal Tubule (AID 667); conditions: renal proximal tubule cells; series mostly up to 91.7 µM;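 also: cells exposed to compound for 16 hours at 37 °C before detection; 0% = DMSO basal and 100% = 10 µM staurosporine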
In short: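 Primary rat proximal tubule cells, 1000/well, 5 h plating at 37 °C, then compound 16 h at 37 °C. Caspase-Glo 3/7 reagent, 1 h RT, luminescence. Normalized to DMSO (basal) and 10 uM staurosporine (100%); Hill-fit AC50.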

[7] = target: Cytochrome P450 3A4 (Homo sapiens) (UniProt P08684); test: qHTS Assay for Inhibitors and Substrates of Cytochrome P450 3A4 (AID 884); conditions: recombinant CYP3A4, Luciferin-PPXE luminescence; series mostly up to 57.1 µM; also: nearly all actives have a fitted effect of over 50% in size; also: potency is read from the fitted curve at half-maximal effect
Cytochrome P450 3A4 (Homo sapiens), sequence (P08684 whole entry, looked up): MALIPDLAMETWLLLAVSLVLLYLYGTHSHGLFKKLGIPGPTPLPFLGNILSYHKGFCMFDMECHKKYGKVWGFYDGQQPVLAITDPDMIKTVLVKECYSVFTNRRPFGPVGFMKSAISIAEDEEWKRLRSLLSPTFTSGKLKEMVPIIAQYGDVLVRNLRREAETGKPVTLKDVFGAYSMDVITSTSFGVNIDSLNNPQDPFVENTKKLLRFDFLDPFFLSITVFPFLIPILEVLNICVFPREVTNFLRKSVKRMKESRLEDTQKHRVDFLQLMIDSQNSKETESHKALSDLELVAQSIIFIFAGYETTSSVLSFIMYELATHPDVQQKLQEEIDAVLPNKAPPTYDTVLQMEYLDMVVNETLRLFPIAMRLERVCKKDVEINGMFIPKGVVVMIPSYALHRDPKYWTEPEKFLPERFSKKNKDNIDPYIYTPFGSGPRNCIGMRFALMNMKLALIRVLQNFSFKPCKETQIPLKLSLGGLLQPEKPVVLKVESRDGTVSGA
In short: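 20 nM human CYP3A4 with 25 uM Luciferin-PPXE (at KM) in 200 mM KPO4, preincubated 10 min with compound; NADPH regeneration started a 60 min RT reaction. Luciferin detected by luminescence, normalized to 57 uM ketoconazole as full inhibition.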

[8] = MultiTox-Fluor Cytotoxicity Assay - LYMP1-002 - Dead Cells (AID 960); conditions: LYMP1-002 lymphoblastoid cells, dead-cell protease fluorescence; series mostly up to 46.1 µM; also: nearly all actives have a fitted effect of over 60% in size; also: potency is read from the fitted curve at half-maximal effect
In short: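 Human lymphoblastoid cells (LYMP1-002), 2500/well in complete medium, were exposed to compounds for 16 hr at 37 C. Dead-cell protease activity was read as bis-AAF-R110 fluorescence (Ex/Em 485/520), normalized to DMSO and 15 uM tetraoctylammonium bromide; AC50 from Hill fits.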

[9] = Cell Viability - LYMP2-004 (AID 966); conditions: LYMP2-004 lymphoblastoid cell viability, qHTS; series mostly up to 92.2 µM;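 also: plate controls were DMSO only for no effect and tetraoctylammonium bromide control for full effect; nearly all actives have a fitted effect of over 65% in size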
In short: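 Human lymphoblastoid cells (2500/well) in complete medium were treated with compounds for 24 hr at 37 C, then intracellular ATP was measured by CellTiter-Glo luminescence. AC50 values came from Hill-equation fits of concentration-response data.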

[10] = Cell Viability - LYMP2-005 (AID 967); conditions: LYMP2-005 lymphoblastoid cell viability; series mostly up to 92.2 µM;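 also: plate controls were DMSO only for no effect and 92 µM tetraoctylammonium bromide control for full effect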
In short: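 CellTiter-Glo luminescence (cellular ATP) read-out; LYMP2-005 lymphoblastoid cells, 2500/well, 5 h pre-incubation, then 24 h compound exposure at 37 C in complete medium. Tetraoctylammonium bromide positive control; AC50 by standard Hill fit.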

[11] = Cell Viability - LYMP2-012 (AID 982); conditions: LYMP2-012 lymphoblastoid cell viability qHTS; series mostly up to 92.2 µM;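 also: cellular ATP by luciferase luminescence where a drop means cytotoxicity; cells exposed to compound for one day before reading; 0% = DMSO only and full loss = 92 µM tetraoctylammonium bromide; nearly all actives have a fitted effect of over 55% in size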
[12] = Cell Viability - LYMP2-018 (AID 985); conditions: LYMP2-018 lymphoblastoid cells, viability (qHTS); series mostly up to 92.2 µM;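 also: compound exposure lasted 24 hr at 37 °C; plate controls were DMSO only for no effect and tetraoctylammonium bromide at 92 µM for full effect; nearly all actives have a fitted effect of over 50% in size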
In short: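 Human lymphoblastoid cells (2500/well) were pre-incubated 5 hr at 37 C, then exposed to compounds for 24 hr at 37 C in complete medium. Viability was read as intracellular ATP by CellTiter-Glo luminescence; AC50 values came from Hill-equation fits.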

[13] = Cell Viability - LYMP1-002 - Assay at 40 hr (AID 994); conditions: LYMP1-002 lymphoblastoid cell viability; series mostly up to 92.2 µM;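 also: 0% = DMSO only and full inhibition = 92 µM tetraoctylammonium bromide; nearly all actives have a fitted effect of over 60% in size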
In short: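 Human lymphoblastoid cells, 2500/well in complete medium, were preincubated 5 hr at 37 C, then exposed to compounds for 40 hr at 37 C. Intracellular ATP was read by CellTiter-Glo luminescence after 30 min at room temperature; AC50 from Hill-equation fits.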

[14] = qHTS assay for small molecule agonists of retinoid X receptor alpha signaling (AID 588544; calls by dose curve;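 as to activation: 0% = DMSO basal wells and 100% = reference agonist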); conditions: HEK293T RXRa-UAS-bla, beta-lactamase reporter, 18 h; 530 nm emission
[15] = target: Retinoic acid receptor RXR-alpha (Homo sapiens) (UniProt P19793); test: as above; conditions: HEK293T RXRa-UAS-bla, beta-lactamase reporter, 18 h; series mostly up to 76.7 µM
Retinoic acid receptor RXR-alpha (Homo sapiens), sequence (P19793 whole entry, looked up): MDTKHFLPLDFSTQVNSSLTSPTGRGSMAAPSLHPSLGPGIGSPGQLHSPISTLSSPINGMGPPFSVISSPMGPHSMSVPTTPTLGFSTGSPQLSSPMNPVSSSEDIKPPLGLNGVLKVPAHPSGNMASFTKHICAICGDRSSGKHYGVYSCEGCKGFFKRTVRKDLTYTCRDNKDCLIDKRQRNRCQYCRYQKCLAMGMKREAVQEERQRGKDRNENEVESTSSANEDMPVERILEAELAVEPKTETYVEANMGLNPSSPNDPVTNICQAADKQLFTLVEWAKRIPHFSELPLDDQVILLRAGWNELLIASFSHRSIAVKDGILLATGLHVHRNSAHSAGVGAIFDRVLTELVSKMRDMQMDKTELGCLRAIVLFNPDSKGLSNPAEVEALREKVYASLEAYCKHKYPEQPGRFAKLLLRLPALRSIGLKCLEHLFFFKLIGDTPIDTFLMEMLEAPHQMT

[16] = qHTS assay for small molecule antagonists of retinoid X receptor alpha signaling (AID 588546; active = well fitted inhibition curve with a large enough effect in the signal ratio, with a control signal flat, not every such curve was filed as active; the % refers to the signal ratio;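 also: cells stimulated with 9-cis-retinoic acid as agonist; % is scaled to controls: 0 for no effect and ±100 for the full control effect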); conditions: HEK293T RXRa-UAS-bla, beta-lactamase ratio, antagonist mode; measured here: W530 green channel, cytotoxicity proxy
In short: (§1)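 Beta-lactamase reporter inhibition, read as CCF4 fluorescence ratio (ex 405, em 460/530 nm) after 2 h at RT. HEK293T UAS-bla cells, 2500/well, were stimulated with 9-cis-RA at 500 or 100 nM final alongside test compound for 18 h at 37 C.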

[17] = target: Retinoic acid receptor RXR-alpha (Homo sapiens) (UniProt P19793); test: as above; conditions: HEK293T RXRa-UAS-bla, beta-lactamase ratio, antagonist mode
In short: as §1

[18] = target: Tumor necrosis factor (Homo sapiens) (UniProt P01375); test: qHTS assay to identify small molecules that stimulate Tumor Necrosis Factor-alpha (TNF-alpha) secretion (AID 651757; active = well fitted curve in the direction sought with a large enough effect in the signal ratio; the % refers to the signal ratio; also: 0% is about no effect); conditions: Human cells, HTRF 665/615 ratio; series mostly up to 92.2 µM
Tumor necrosis factor (Homo sapiens), sequence (P01375 whole entry, looked up): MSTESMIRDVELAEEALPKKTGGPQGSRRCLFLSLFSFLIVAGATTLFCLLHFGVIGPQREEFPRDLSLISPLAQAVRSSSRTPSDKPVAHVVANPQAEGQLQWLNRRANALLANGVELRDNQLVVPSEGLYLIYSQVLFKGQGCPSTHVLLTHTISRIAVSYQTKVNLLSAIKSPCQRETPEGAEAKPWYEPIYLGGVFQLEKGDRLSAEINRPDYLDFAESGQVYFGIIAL
In short: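 THP-1 cells were exposed to compounds for 17 hrs at 37 C, after which secreted TNF-alpha was measured by homogeneous HTRF (TR-FRET) using cryptate- and XL665-labeled anti-TNF-alpha antibodies, read after 3 hr at room temperature.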

[19] = qHTS assay for environmental chemicals that activate the Aryl hydrocarbon Receptor (AhR) signaling pathway (AID 651777); conditions: 1A2-DRE human hepatoma cells, luciferase, 24 h; activation: stronger effect = higher value; also: nearly all actives have a fitted effect of over 15% in size; also: potency is read from the fitted curve at half-maximal effect; as to activation: % of control where 0% means no effect
In short: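 Induction of CYP1A2 transcription through AhR is detected by luciferase in 1A2-DRE hepatoma cells. Compounds or DMSO act for 24 hr at 37 C before a 30 min One-Glo step at room temperature.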

[20] = qHTS assay for small molecule agonists of the antioxidant response element (ARE) signaling pathway measured by Nrf2-dependant transcriptional activity (AID 720636; active = well fitted curve in the direction sought with a large enough effect in the repeat runs; an effect the other way counts as inactive or inconclusive;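 also: HepG2 cells with an ARE-driven luciferase reporter; % of control where 0% means no effect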); conditions: ARE-luc HepG2, Nrf2 luciferase reporter, 16 h; series mostly up to 92.4 µM
In short: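 We exposed ARE-luc HepG2 cells, seeded in assay medium with 1% dialyzed FBS and allowed 6 hr to adhere, to test compounds overnight (16 hr, 37 C) before measuring luciferase with ONE-Glo.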

CC(C)[N+](=O)[O-]
inactive: Potency [1] > 92 µM | Potency [2] > 92 µM | Potency [3] | Potency [4] | Potency [5] | outcome [6] | Potency [7] | Potency [8] | Potency [9] | Potency [10] | Potency [11] | Potency [12] | Potency [13] | outcome [15] | max response [17] 14.3% | outcome [18] | activation [19] 0.897% | Potency [20]
5.89%: max response [14]
10.7%: max response [16]

ClC(Cl)(Cl)C(Cl)(Cl)Cl
0.0695%: max response [14]
inactive: Potency [1] > 92 µM | Potency [2] > 92 µM | Potency [3] | Potency [4] | Potency [5] | outcome [6] | Potency [7] | Potency [8] | Potency [9] | Potency [10] | Potency [11] | Potency [12] | Potency [13] | outcome [15] | max response [17] 8.66% | outcome [18] | activation [19] 0.18% | Potency [20]
-34.4%: max response [16]

Nc1ccc(Cc2ccc(N)cc2)cc1
active: Potency [7] 25.1 µM
-3.16% and 6.7%: max response [16]
inactive: Potency [1] > 92 µM | Potency [2] > 92 µM | Potency [3] | Potency [4] | Potency [5] | outcome [6] | Potency [8] | Potency [9] | Potency [10] | Potency [12] | Potency [13] | outcome [15] | max response [17] -0.525% and -18.2% | activation [19] 1.41% and 1.54% | Potency [20]
7.13%: max response [14]

CC1CC(=O)O1 (stereo not drawn)
inactive: Potency [1] > 92 µM | Potency [2] > 92 µM | Potency [3] | Potency [4] | Potency [5] | outcome [6] | Potency [7] | Potency [8] | Potency [9] | Potency [10] | Potency [11] | Potency [12] | Potency [13] | outcome [15] | max response [17] 4.5% | outcome [18] | activation [19] 0.52% | Potency [20]
-1.73%: max response [16]
-12.1%: max response [14]

c1ccc(OCC2CO2)cc1 (stereo not drawn)
inactive: Potency [1] > 92 µM | Potency [2] > 92 µM | Potency [3] | Potency [4] | Potency [5] | outcome [6] | Potency [7] | Potency [8] | Potency [9] | Potency [10] | Potency [11] | Potency [12] | Potency [13] | outcome [15] | max response [17] -20.9% | outcome [18] | activation [19] 0.197% | Potency [20]
6.84%: max response [16]
6.69%: max response [14]

O=[N+]([O-])c1cccc2c([N+](=O)[O-])cccc12
-11.5%: max response [14]
inactive: Potency [1] > 92 µM | Potency [2] > 92 µM | Potency [3] | Potency [4] | Potency [5] | outcome [6] | Potency [7] | Potency [8] | Potency [9] | Potency [10] | Potency [11] | Potency [12] | Potency [13] | outcome [15] | max response [17] 7.28% | outcome [18] | activation [19] 0.19%
-12.9%: max response [16]

Nc1ccc(-c2ccc(N)c(Cl)c2)cc1Cl
-2.3% and -7.33%: max response [16]
active: Potency [2] 3.05 µM | Potency [4] 31.6 µM | Potency [5] 12.6 µM | Potency [7] 15.8 µM | Potency [8] 25.1 µM | Potency [19] 44.7 µM
inactive: outcome [6] | Potency [9] | Potency [10] | Potency [11] | Potency [12] | max response [17] -19% and -20.8%

Cc1cnc[nH]1
2.59%: max response [14]
-10.6%: max response [16]
inactive: Potency [1] > 92 µM | Potency [2] > 92 µM | Potency [3] | Potency [4] | Potency [5] | outcome [6] | Potency [7] | Potency [8] | Potency [9] | Potency [10] | Potency [11] | Potency [12] | outcome [15] | max response [17] 4.17% | outcome [18] | activation [19] 1.06% | Potency [20]

Nc1cccc(Cl)c1
inactive: Potency [1] > 92 µM | Potency [2] > 92 µM | Potency [3] | Potency [4] | Potency [5] | outcome [6] | Potency [7] | Potency [8] | Potency [9] | Potency [11] | Potency [12] | Potency [13] | outcome [15] | max response [17] -7.21% | outcome [18] | activation [19] -0.221% | Potency [20]
0.683%: max response [16]
4.67%: max response [14]

O=C(O)C(Cl)Br (stereo not drawn)
-0.567%: max response [14]
-6.53%: max response [16]
inactive: Potency [1] > 92 µM | Potency [2] > 92 µM | Potency [3] | Potency [4] | Potency [5] | outcome [6] | Potency [7] | Potency [8] | Potency [9] | Potency [10] | Potency [11] | Potency [12] | Potency [13] | outcome [15] | max response [17] 0.341% | outcome [18] | activation [19] 0.968% | Potency [20]
